Test results reported in PubChem BioAssay (Tox21).
A number with no mark means an inactive call. Activity calls are given as the source filed them. The call rests on the fitted dose curve; in most records, active means well fitted curve in the direction sought with a large enough effect in the repeat runs; inconclusive means weak or mixed curves; inactive means flat fitted curve, though single readings scatter.

Assay: qHTS assay to test for compound auto fluorescence at 590 nm (red) in HEK293 cell free culture (AID 720683)
Conditions: cell-free medium autofluorescence, Ex540/Em590 red; series mostly up to 91.3 µM; fluorescence, % of fluorescent control: at the top concentration
From the text: U.S. Tox21 Program National Center for Advancing Translational Sciences [NCATS] NIH Chemical Genomics Center [NCGC] U.S. Environmental Protection Agency [EPA] National Institutes of Environmental Health Sciences [NIEHS] National Toxicology Program [NTP] U.S. Food and Drug Administration [FDA] Tox21 Assay Overview: Compound auto fluorescence often interferes with screening of the compound library against various biological targets and signaling pathways. Some of these compounds may have fluorophoric properties. Such properties may interfere with the assay outputs resulting in false positives and/or negatives. To decrease such complications and ensure the compound activities are relevant in terms of biological response, the Tox21 10K compound library was screened for auto fluorescence. From the fluorophores used as reporter signals in our screening assays, the auto fluorescence equivalencies of compounds against three fluorophores have been evaluated: Triamterene, Fluorescein and Rose Bengal sodium for blue, green and red fluorescence, respectively. The fluorescence intensities were measured using Excitation/Emission wavelengths at 405/460nm, 485/535nm and 540/590nm for blue, green and red labels, respectively. This assay includes the red fluorescence data.
Tox21 Assay Protocol Summary: 5 uL of culture medium (DMEM containing 10% FBS) per well was dispensed into black wall/clear bottom 1536-well plates using a Multidrop Combi Dispenser (ThermoFisher Scientific, Waltham, MA). After 23 nL compound or DMSO vehicle was transferred into assay plate by a pintool work station (Kalypsys, San Diego, CA), fluorescence intensities in the assay plates were measured by an Envision (PerkinElmer, Shelton, CT) plate reader using three labels for measuring blue, green and red fluorescence at […] 460, 535 and 590nm respectively.
On the % scale 0 is the no-effect control and ±100 the full control effect.

SMILES	fluorescence, % of fluorescent control	outcome
CCCCCCCCCCCCSC	0.178%	
CCCO[Si](OCCC)(OCCC)OCCC	0.199%	
c1ccc2sc(SN3CCOCC3)nc2c1	0.284% [at 46 µM]	
CCCn1cc[n+](C)c1C	0.0528% [at 95.7 µM]	
COc1ccc2cc1Oc1cc3c(cc1OC)CC[N+](C)(C)[C@H]3Cc1ccc(cc1)Oc1c(OC)c(OC)cc3c1[C@@H](C2)[N+](C)(C)CC3	-0.222% [at 46 µM]	
CC(C)COC(=O)c1ccc(N)cc1	0.0391% [at 46 µM]	
CC(C#N)(CCC(=O)O)N=NC(C)(C#N)CCC(=O)O (stereo not given)	-0.0502%	
O=S(=O)(O)c1cccc2ccccc12	-0.0888%	
CNC(=O)Nc1ccc(Cl)c(Cl)c1	-0.0465%	
Cc1ccc(C(=O)Nc2ccc(S(=O)(=O)O)c3cc(S(=O)(=O)O)cc(S(=O)(=O)O)c23)cc1NC(=O)c1cccc(NC(=O)Nc2cccc(C(=O)Nc3cc(C(=O)Nc4ccc(S(=O)(=O)O)c5cc(S(=O)(=O)O)cc(S(=O)(=O)O)c45)ccc3C)c2)c1	-0.47% [at 46 µM]	
Cc1ccc(C(=O)c2ccc(CC(=O)O)n2C)cc1	0.0035% [at 18.6 µM]	
C[N+]1(C)CCCC(OC(=O)C(O)(c2ccccc2)c2ccccc2)C1 (stereo not given)	0.023% [at 18.6 µM]	
C=C(C)C(=O)OCCOCCOCCOCCOC(=O)C(=C)C	-0.353%	
CC1=NS(=O)(=O)c2cc(Cl)ccc2N1	0.176% [at 46 µM]	
C=COC(=O)C(C)(CC)CCC(C)C (stereo not given)	-0.0289%	
O=C(O)CCSCCC(=O)O	0.165%	
O=C(O)CNC(=O)c1ccc(CO)o1	0.134%	
CC1CCC(CO)CC1 (stereo not given)	0.201% [at 95.7 µM]	
CC[N+](CC)(CC(=O)Nc1c(C)cccc1C)Cc1ccccc1 (tested in a mixture with another compound)	0.29%	
N[C@@H](CCC(=O)O)C(=O)O		inactive

SMILES	fluorescence, % of fluorescent control	outcome
NC(CCC(=O)O)C(=O)O (stereo not given)	0.233%	
CC(C)C(=O)OC(=O)C(C)C	-0.197%	
NO	-0.0296% [at 95.7 µM]	
Cc1ccc(-c2ncc(Cl)cc2-c2ccc(S(C)(=O)=O)cc2)cn1	0.156% [at 46 µM]	
CCN1CCOCC1	0.0323%	
CN(C)CCN(C)CCN(C)C	0.0851%	
CN1C(C)(C)CC(O)CC1(C)C	0.0049%	
CC1(C)[C@@H]2CC[C@@]1(C)[C@H](O)C2	0.0278%	
CC(=O)c1cnccn1	-0.105% [at 95.7 µM]	
Cc1ccc(C(=O)c2ccccc2)cc1	-0.0421%	
COc1c(N2CCNC(C)C2)c(F)cc2c(=O)c(C(=O)O)cn(C3CC3)c12 (stereo not given)	0.196% [at 46 µM]	
CCCC(C)C(=O)OCC (stereo not given)	0.142%	
O=C(O)CNC(=O)c1ccccc1	-0.0294% [at 46 µM]	
CCCCN1C=CN(C)C1	0.0298% [at 18.6 µM]	
CC1=NN(c2cc(S(=O)(=O)O)ccc2Cl)C(=O)C1N=Nc1ccccc1 (stereo not given)	-0.242%	
CN1[C@@H]2CC[C@H]1CC(OC(=O)C(O)c1ccccc1)C2 (stereo not given in full)		inactive
CCCC[N+](C)(CCCC)CCCC	0.0523%	
CCOC(=O)COc1cc(-n2ncc(C(F)(F)F)c(C)c2=O)c(F)cc1Cl	-0.35%	
CC1=CCC(O)(C(C)C)CC1 (stereo not given)	-0.142%	
O=[N+]([O-])c1ccc(/C=N\O)o1	0.134% [at 46 µM]	
